# Data from the supplement of paper PMC13380429.
# Counter-ions that a name gives are not always drawn.
# Legend:
# [1] = tested on: Vero E6 infected with SARS-CoV-2; assay: morphology score (similarity to uninfected cells); higher = more like uninfected cells; details: 24 h
# [2] = tested on: Vero E6 infected with SARS-CoV-2; assay: SARS-CoV-2 infection rate relative to infected DMSO; higher = more infection, active = 60 or less; details: 24 h
SMILES,morphology score [1],SARS-CoV-2 infection rate [2]
CC1CCN(C(c2ccc(F)cc2)c2ccc(C(C)C(=O)O)cc2-c2ccc(C(F)(F)F)cc2)CC1 (stereo not given) (10 µM),0.0608,106% (inactive)
Cc1ncc(CO)c(CO)c1O [pyridoxine] (10 µM),0.0823,108% (inactive)
Cn1cc(-c2ccc3nnc(C(F)(F)c4ccc5ncccc5c4)n3n2)cn1 (10 µM),0.39,95.5% (inactive)
CC(C)NC(=O)COc1cccc(-c2nc(Nc3ccc4[nH]ncc4c3)c3ccccc3n2)c1 (0.833333 µM),-0.0169,106% (inactive)
CC(=O)OC[C@H]1O[C@@H](n2ccc(=O)[nH]c2=O)[C@H](OC(C)=O)[C@@H]1OC(C)=O [uridine-triacetate] (10 µM),-0.0249,112% (inactive)
CCCCn1c(-c2ccccc2)nc(-c2ccccc2)c1CN(Cc1ccc2c(c1)OCO2)Cc1ccc2c(c1)OCO2 (10 µM),0.139,99.5% (inactive)
Cc1ccc(C(=O)Nc2ccc(CN3CCN(C)CC3)c(C(F)(F)F)c2)cc1C#Cc1cnc2cccnn12 [ponatinib] (10 µM),0.435,97% (inactive)
C[C@H](NCc1ccc(OCc2ccccc2F)cc1)C(N)=O [priralfinamide] (10 µM),-0.175,114% (inactive)
C[C@H](N)Cc1c[nH]cn1 [alpha-methylhistamine-dihydrobromide-(S)-(+)] (10 µM),0.17,99% (inactive)
CCC(CO)(C(=O)OC1CC2CCC(C1)[N+]2(C)C)c1ccccc1 (stereo not given) [troventol] (10 µM),-0.023,106% (inactive)
